Compound activity deposited in PubChem by Broad Institute.
An excerpt weighted towards active compounds, which were near 2.8% of everything screened.
CDK5 inh: inhibitors of human CDK5/p35 kinase | Q00535+Q15078 | Recombinant CDK5/p35, ADP-Glo luminescence, 60 min | inhibition, % at 10 µM | hit rate 0.01% among 330,000 | AID 488839;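 active = highest replicate inhibition of at least 50% and at least 75% of replicates reaching 50%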
SIRT5 inh: sirtuin-5 (human) deacylase inhibition; inhibition, % at 15 µM; Purified SirT5, succinyl-peptide AMC, trypsin-coupled fluorescence; hit rate 1.1% among 330,000; AID 652115; in the data active = inhibition above about 15%
Target sequence (Q9NXA8 whole entry, looked up): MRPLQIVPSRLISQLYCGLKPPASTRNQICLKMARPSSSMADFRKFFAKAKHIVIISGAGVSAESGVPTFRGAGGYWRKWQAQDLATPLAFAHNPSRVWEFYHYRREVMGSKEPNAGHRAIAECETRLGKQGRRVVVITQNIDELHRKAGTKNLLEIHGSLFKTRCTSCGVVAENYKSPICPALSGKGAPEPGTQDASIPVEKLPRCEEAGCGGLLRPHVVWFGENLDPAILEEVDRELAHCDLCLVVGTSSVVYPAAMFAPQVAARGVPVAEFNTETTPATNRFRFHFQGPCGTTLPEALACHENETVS
FGF22 binding: binders of recombinant human FGF22 by thermal shift | Q9HCT0 | SYPRO orange fluorescence; percent of sucrose octasulfate shift, DMSO zero | activity (Tm shift, normalised), % at 9.99 µM | hit rate 1.5% among 340,000;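 active = mean Tm shift, scaled 0 neutral to 100 positive control, at about 1.3% or above, every replicate too, limit read from the data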
Target sequence (Q9HCT0 whole entry, looked up): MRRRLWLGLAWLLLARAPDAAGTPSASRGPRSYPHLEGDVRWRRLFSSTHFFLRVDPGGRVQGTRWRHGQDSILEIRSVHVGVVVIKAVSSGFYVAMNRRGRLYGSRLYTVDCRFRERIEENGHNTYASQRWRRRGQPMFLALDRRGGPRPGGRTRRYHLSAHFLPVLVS
dFosB act: enhances mouse delta FosB homodimer DNA binding. P13346. purified delta FosB, TAMRA-CDK5 oligo fluorescence polarization; percent of positive-control signal above neutral wells. activation, % at 25 µM. hit rate 0.99% among 340,000;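 active = mean activation above about 17%, with every replicate also reaching it, limit read from the data, passing the limit was not always enough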
PglD DTNB: inhibitors of Campylobacter jejuni PglD acetyltransferase; purified PglD enzyme, DTNB colorimetric CoA detection; inhibition, % at 12.5 µM; hit rate 0.098% among 360,000; AID 602405; in the data active = inhibition above about 16%, passing the limit was not always enough
PvdQ acylase: P. aeruginosa PvdQ acylase inhibition; purified PvdQ acylase, fluorescence plate reader; inhibition, % at 10 µM; hit rate 0.063% among 340,000; AID 488965; in the data active = inhibition above about 30%, passing the limit was not always enough
A number is an active result; n = inactive; x = no result shown.

SMILES	CDK5 inh	SIRT5 inh	FGF22 binding	dFosB act	PglD DTNB	PvdQ acylase
Cc1ccc(S(=O)(=O)Nc2ccc3c(c2)C(=O)N([C@@H](C)CO)C[C@@H](C)[C@@H](CN(C)CC2CCCCC2)OCCCC[C@H](C)O3)cc1	x	17	n	x	n	x
C[C@@H]1CN([C@@H](C)CO)C(=O)c2cccc(NS(=O)(=O)c3ccc(F)cc3)c2O[C@H]1CN(C)S(=O)(=O)c1ccc(F)cc1	x	n	n	x	n	x
C[C@@H]1CN([C@H](C)CO)C(=O)Cc2cc(NC(=O)C3CCCCC3)ccc2O[C@@H]1CN(C)C(=O)NC1CCCCC1	x	n	n	x	n	x
CCC(=O)N1[C@@H]2c3cccc(=O)n3C[C@H]1[C@H](CO)[C@H]2C(=O)N1CCc2ccccc2C1	x	n	n	x	n	x
COc1ccc(CCNC(=O)CSc2nnc(-c3ccc(F)cc3)c3ccccc23)cc1OC	n	x	x	n	x	n
C[C@@H]1CN([C@H](C)CO)C(=O)c2cc(NC(=O)Nc3ccc(C(F)(F)F)cc3)ccc2O[C@H]1CN(C)S(C)(=O)=O	x	n	n	x	n	x
Cc1cccc(-c2cc(NCCc3cccnc3)n3nccc3n2)c1	x	x	43	x	n	x
O=c1c2c([nH]c3ccccc13)CCCC2	n	x	x	n	n	n
CN1CCc2c(sc(NC(=O)c3ccc(S(=O)(=O)N4CCCCCC4)cc3)c2C(N)=O)C1	n	x	x	54	n	n
CCN(CC)S(=O)(=O)c1ccc(C(=O)Nc2nnc(-c3ccco3)o2)cc1	n	x	x	n	x	n
CCCCCC(=O)Nc1nc(C)c(-c2csc(Nc3cc(Cl)ccc3OC)n2)s1	n	24	n	n	n	n
Cc1cccc(Nc2cc(C)c3c(O)cccc3n2)c1C	n	x	n	43	n	n
C/C(=N\NC(=O)CSc1nc2ccccc2o1)c1ccc(O)cc1	n	n	n	n	n	n
CC[C@H](C)[C@H](NC(N)=O)C(=O)NCCc1ccc(Cl)cc1	n	n	44	n	n	n
CCOC(=O)c1ccc(NC(=O)C2CC(=O)N=C(N)S2)cc1 (configuration not stated)	n	n	43.3	n	x	n
COCC(=O)N1CCC2(CC1)CN(S(C)(=O)=O)[C@H](CO)c1c2c2ccc(OC)cc2n1C	x	x	n	x	x	x
C[C@@H](O)C#Cc1cnc2c(c1)C(=O)N([C@@H](C)CO)C[C@H](C)[C@@H](CN(C)C(=O)CC1CC1)O2	x	n	n	x	n	x
Fc1cccc(C2NC(=S)NC3=C2N2CCC3CC2)c1 (configuration not stated)	n	21	x	n	n	n
CCC(=O)N1[C@@H](CO)[C@@H](c2ccc(-c3ccccc3)cc2)[C@@H]1CN(C)C(C)=O	x	x	x	x	n	x
Cc1sc(NC(=O)CSc2n[nH]c(N)n2)c(C#N)c1C	n	15.6	n	n	n	n
FC(F)Sc1ccc(NC(=S)NCc2ccccc2)cc1	n	n	43.4	n	n	n
C[C@H](CO)N1C[C@H](C)[C@@H](CN(C)Cc2ccc(Oc3ccccc3)cc2)Oc2ccc(NC(=O)C3CC3)cc2C1=O	x	18.1	n	x	n	x
CO[C@@H]1CN(C)C(=O)c2ccc(NC(=O)c3cc(C)on3)cc2OC[C@@H](C)N(CC2CC2)C[C@H]1C	x	n	n	x	x	x
COc1ccc2c3c(n(C)c2c1)[C@@H](CO)N(C(=O)c1ccccn1)CC31CN(C(C)=O)C1	x	x	n	x	x	x
Cc1ccc(S(=O)(=O)N(C)C[C@@H]2OCCCC[C@@H](C)Oc3ccc(NS(=O)(=O)c4ccc(Cl)cc4)cc3C(=O)N([C@H](C)CO)C[C@@H]2C)cc1	x	n	n	x	n	x
SMILES	CDK5 inh	SIRT5 inh	FGF22 binding	dFosB act	PglD DTNB	PvdQ acylase
O=C(Cc1ccccn1)NCC[C@H]1CC[C@H](NC(=O)Nc2ccccc2)[C@@H](CO)O1	x	n	n	x	n	x
COc1cccc(NC(=O)N[C@@H]2CC[C@@H](CC(=O)Nc3ccccc3)O[C@@H]2CO)c1	x	n	n	x	n	x
O=C(COC(=O)c1cc(Cl)ccc1[N+](=O)[O-])NC1CC1	n	16	n	n	n	n
Cc1ccc(SC2CC(=O)N(c3ccc4c(c3)OCCO4)C2=O)cc1 (configuration not stated)	n	n	43.2	n	x	n
COc1cc2c3nnc(-c4ccc(F)cc4)c-3cn(Cc3ccccc3)c2cc1OC	n	n	n	18.9	n	n
O=C(Nc1ccc(N2CCCC2)cc1)c1cc(Br)ccc1Cl	n	n	n	52	n	n
Cc1cn2c(N)c(/C=C3\C=Nc4ccccc43)c(=O)nc2s1	n	n	n	19	x	n
CO[C@@H]1CN(C)C(=O)c2ccc(NC(C)=O)cc2OC[C@H](C)N(C(=O)Cc2ccccn2)C[C@H]1C	x	16	n	x	n	x
COCCNC(=O)C[C@H]1CC[C@@H](NC(=O)NC2CCCCC2)[C@H](CO)O1	x	n	n	x	n	x
CN(C)Cc1c(O)ccc2c(-c3ccccc3)cc(=O)oc12	n	n	43	n	x	n
Cc1ccc(/C=C/C(=O)NCc2ccc(S(N)(=O)=O)cc2)o1	n	n	43	n	x	n
COCC(=O)Nc1ccc2c(c1)C(=O)N(C)[C@H]1CC[C@H](CC(=O)NCc3ccccc3F)O[C@@H]1CO2	x	x	n	x	x	x
N/C(=N\OC(=O)COc1cc(Cl)c(Cl)cc1Cl)c1ccncc1	x	n	43.1	x	x	x
COc1ccc(CN(C)C[C@H]2Oc3ccc(NC(=O)Nc4ccc(C(F)(F)F)cc4)cc3CC(=O)N([C@H](C)CO)C[C@H]2C)cc1	x	n	n	x	n	x
C/C=C/c1ccc2c(c1)O[C@@H](CN(C)C(=O)Nc1ccc(C(F)(F)F)cc1)[C@@H](C)CN([C@@H](C)CO)S2(=O)=O	x	n	1.3	x	n	x
CS(=O)(=O)c1ccc(C(=O)Nc2ccc(N3CCCC3)cc2)c(Cl)c1	n	n	n	n	n	n
C[C@@H]1CN([C@@H](C)CO)C(=O)c2cc(C#CC(C)(C)O)cnc2O[C@@H]1CN(C)C(=O)CN(C)C	x	n	n	x	n	x
O=C(O)CSCC(=O)N(Cc1ccccc1)c1nc(-c2ccccc2)c(-c2ccccc2)s1	n	17	x	n	n	n
O=C(C[n+]1ccccc1)N/N=C/c1ccccc1[N+](=O)[O-]	n	n	43	n	x	n
C[C@@H]1CN([C@@H](C)CO)C(=O)c2cccc(NS(=O)(=O)c3ccccc3)c2O[C@@H]1CN(C)C(=O)Nc1ccc(F)cc1	x	n	n	x	n	x
CCc1ccc(C(=O)COC(=O)[C@@H](NC(N)=O)[C@@H](C)CC)cc1	n	n	43	n	x	n
COc1cccc(NC(=O)N2CC3(C2)[C@H](c2ccccc2)[C@@H](CO)N3C(=O)C2CCCC2)c1	x	n	x	x	x	x
Cc1ccc(/C=N/NC(=O)C[n+]2ccccc2)o1	n	21	n	n	x	n
